This is a sample that favours compounds with a hit; in the whole collection about 5.3% have one here.
HCV inh = HCV inhibition. Potency, µM (titrated, usually from 41.8 µM), inactives show top-dose activity change, negative = inhibition, hits mostly inhibitors. AID 651820. Huh7.5.1 HCVcc-Cre infection, luciferase reporter, 44 h. 340,000 compounds, 3.4% hits; active means well fitted inhibition curve with a large enough effect; inconclusive means small, poorly fitted or top-dose-only effect, or another doubt; inactive means no such curve, though single readings can be large or run the other way
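Luciferase read-out (15 sec integration) after a 15 min room-temperature substrate step quantifies HCVcc-Cre infection. Cells, 1,000 per well, had compound added 4 h post-plating, then virus at ~0.5 moi, and were cultured 44 h.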
MARV entry inh = Marburg virus entry inhibition | 300,000 compounds, 1.8% hits | Marburg virus pseudotyped entry inhibition, cell reporter | Potency, µM (doses to about 37.8 µM), without a hit: at the highest dose activity change, negative = inhibition, actives largely listed as inhibitors | AID 540276; calls by dose curve; tested in HEK293 cells
LASV entry inh = inhibitors of Lassa virus binding or cell entry; AID 540256; 300,000 compounds, 1.2% hits; Potency, µM (titrated, usually from 37.9 µM), for inactives: top-dose activity change, negative = inhibition, hits mostly inhibitors; Lassa virus pseudotype entry inhibition, cell reporter; calls by dose curve; tested in HEK293 cells; further: nearly all actives have a fitted effect of over 50% in size
FMDV inh = antivirals against foot and mouth disease virus; AID 1159524; 410,000 compounds, 1.2% hits; FMDV antiviral cell-based qHTS; Potency, µM (doses to about 57.9 µM), for inactives: top-dose activity change, negative = inhibition, hits mostly inhibitors; calls by dose curve; tested in HEK293T cells; further: read-out not given here; nearly all actives have a fitted effect of over 45% in size
VACV mCherry inh = vaccinia inhibition (mCherry reporter); Vaccinia virus mCherry reporter infection, fluorescence; Potency, µM (highest dose often 36.5 µM), inactives show top-dose activity change, negative = inhibition, hits mostly inhibitors; 310,000 compounds, 0.63% hits; AID 720579; calls by dose curve; tested in A549 cells; further: nearly all actives have a fitted effect of over 35% in size
VACV Venus inh = vaccinia inhibition (Venus reporter). AID 720580. Vaccinia virus Venus reporter expression, fluorescence. Potency, µM (doses to about 36.5 µM), for the others: top-dose activity change, negative = inhibition, most hits filed as inhibitors. 330,000 compounds, 0.46% hits; calls by dose curve; tested in A549 cells; further: nearly all actives have a fitted effect of over 30% in size
Numbers without * were called inactive; i = inactive; u = inconclusive; x = no result given; [ ] = another dose, or the depositor's remark. On the % scale 0 is the no-effect control and ±100 the full control effect; potency means the concentration at half of the fitted maximal effect.

SMILES | HCV inh | MARV entry inh | LASV entry inh | FMDV inh | VACV mCherry inh | VACV Venus inh
Cc1cc(C)n(-c2nc(N(c3ccccc3)c3ccccc3)nc(-n3nc(C)cc3C)n2)n1 | 10µM* | u | u | u | x | x
COc1ccc(NC(=O)CSC2=Nc3ccccc3C3=NC(CCC(=O)NC4CCCCC4)C(=O)N23)cc1Cl (centres undefined) | x | 0.2%[46.1 µM] | -9.5%[46.1 µM] | -7.2% | -6.9% | -10.8%
O=c1c(-c2ccccc2)nc2cnc(N3CCNCC3)nc2n1-c1ccccc1 | x | x | x | 2.5% | x | x
O=C(c1cc(-c2ccc(Cl)cc2)n[nH]1)N1CCN(S(=O)(=O)c2ccc(Br)s2)CC1 | x | x | u | -26.6% | 11.2µM* | u
COc1ccc(/C=N/Nc2nccnc2Cl)c(OC)c1 | -29.9% | 21.2%[46.1 µM] | u | 19.4% | -5.4% | -1.3%
COc1ccc(Cn2c(=O)n(Cc3ccco3)c(=N)c3c4c(sc32)COC(C)(C)C4)cc1 | 12.6µM* | -20.3% | u | -22.9% | x | u
CC(C)c1ccc(-c2noc(SCC(=O)N3CCCCC3)n2)cc1 | x | x | u | 5.9% | -16.0% | -7.7%
COc1ccc(Nc2ncc3c(n2)CC(c2ccccc2)CC3=O)cc1 (centres undefined) | u | 3.2% | 0.92µM* | -15.8% | x | x
CCOC(=O)N1CCN(c2ncc3c(n2)CC(c2ccc(OC)c(OC)c2)CC3=O)CC1 (centres undefined) | x | -16.6%[46.1 µM] | -2.7%[46.1 µM] | 14.1µM* | -20.3% | -11.9%
COCCCN(C(=O)c1ccccc1)c1nc(-c2ccc(OC)cc2)cs1 | 12.6µM* | x | x | -18.0% | x | x
O=C(/C=C/c1ccccc1)Nc1cccc(C(=O)O)c1 | -1.4% | x | x | 10µM* | -11.0% | -6.3%
CCN1CCN(c2ncc3c(n2)CC(c2ccc(OC)c(OC)c2)CC3=O)CC1 (centres undefined) | u | u | u | 20µM* | x | x
Cc1c(Cl)cccc1NC(=O)c1cnc2sc(N3CCOCC3)nn2c1=O | x | x | 4.4%[46.1 µM] | -13.7% | -11.5% | -5.1%
O=c1oc2ccccc2c2c1cnc1ccccc12 | 7.8% | x | x | -12.1% | i | -0.1%
COc1ccc(-c2cc(-c3ccc4c(c3)NC(=O)CO4)nc3c2COc2ccc(F)cc2-3)cc1 | x | 12.9%[46.1 µM] | 10.9%[46.1 µM] | -15.0% | 2.9% | -1.8%
COc1cccc(/C=N/Nc2ncnc3scc(-c4ccccc4)c23)c1O | u | 1.41µM* | 5.17µM* | -1.7% | 2µM* | u
CCN(CC)CCOC(=O)c1ccc(NC(=O)CCCN2C(=O)S/C(=C/c3ccc(OC)cc3)C2=S)cc1 | 14.1µM* | u | u | 3.55µM* | 1.4% | 21.3%
COc1ccc(COC(=O)NN=C2C[C@@H](O)[C@@H](O)[C@@H]3[C@H]4C(=O)N(Cc5ccccc5)C(=O)[C@@H]4CC[C@@H]23)cc1 | x | -25.3%[14.2 µM] | 4.45µM* | x | x | x
COc1ccc(NC(=O)Cn2nnc3sc4c(c3c2=O)CC(C)(C)OC4)cc1 | -22.2% | x | x | -21.6% | x | x
NC(=O)c1c(NC(=O)c2ccc(F)cc2)sc2c1CCC2 | u | u | -8.3%[46.1 µM] | 23.5% | -4.1% | -20.4%
Cc1cc(O)c2c3c(c(=O)oc2c1)CCC(C)C3 (centres undefined) | 8.91µM* | x | x | -1.8% | x | x
O=C(NCc1ccccc1Cl)c1cnc2sc(N3CCCCC3)nn2c1=O | x | x | -1.8%[46.1 µM] | -23.0% | -8.0% | -4.0%
O=C(CCc1ccc(F)c(F)c1)NC1CCCN(Cc2ccc(Cl)cc2)C1 (centres undefined) | 3.8% | 11.2µM* | -20.4%[46.1 µM] | -18.1% | -3.3% | -8.3%
CN(C)c1ccc(NC(=S)NC23CC4CC(CC(C4)C2)C3)cc1 | 3.98µM* | u | u | 9.3% | u | -13.0%
CC(C)(C)c1ccc(C(=O)Nc2sc3c(c2C(=O)O)CCC3)cc1 | -20.2% | 3.16µM* | u | -19.4% | -6.9% | -15.2%
SMILES | HCV inh | MARV entry inh | LASV entry inh | FMDV inh | VACV mCherry inh | VACV Venus inh
Cc1ccc(-n2nc3c(N4CCC(C(=O)NCCc5ccccc5C)CC4)nnc(C)c3c2C)cc1 | 7.94µM* | x | -18.9%[46.1 µM] | u | 10µM* | 12.6µM*
O=C(NCc1cccs1)c1ccc(N2CCCCC2)nc1 | u | -1.7% | -15.6% | x | -10.3% | u
O=C(Nc1sc2c(c1C(=O)O)CCCC2)c1cccs1 | u | 9.2µM* | u | 14.1% | x | x
CC1(C)Cc2c(sc3c2c(=N)n(Cc2ccco2)c(=O)n3Cc2ccc(F)cc2)CO1 | u | u | 7.08µM* | -20.9% | x | u
CC1Cc2ccccc2N1C(=O)COC(=O)c1c2c(nc3ccccc13)CCCCC2 (centres undefined) | u | u | u | -22.8% | u | u
Cc1ccc(-n2nc3c(N4CCC(C(=O)N5CCCCC5)CC4)nnc(C)c3c2C)cc1 | x | x | u | -19.6% | -29.6% | -25.1%
C=CCN1c2ccccc2[C@]23CCC(=O)N(CC4CC4)C2=NC(C(=O)OC)=C(C(=O)OC)[C@H]13 | x | 19.4%[14.2 µM] | x | x | x | x
O=C([O-])c1ccccc1-[n+]1c(-c2ccccc2)cc(-c2ccccc2)cc1-c1ccccc1 | -8.2% | x | x | u | i | -11.0%
CCOc1ccc(NC(=S)NC23CC4CC(CC(C4)C2)C3)cc1 | 16.4% | x | x | -1.7% | x | x
Cc1cccc(CSc2nc3ccccc3c(=O)n2C)c1 | 22.4µM* | x | x | u | x | x
O=C(O)Cc1coc2cc3c(cc12)CCC3 | -7.4% | 9.4% | u | -1.9% | -0.7% | -3.6%
Clc1nccnc1N/N=C/c1ccc(Br)cc1 | -5.5% | x | x | 58.2% | x | x
Cc1cccc(C)c1Nc1nnc(SCc2cc([N+](=O)[O-])cc3c2OCOC3)s1 | -4.7% | u | -3.2% | u | x | x
CCCCc1c(C)[nH]c2c(OC)cccc2c1=S | x | x | x | x | i | -13.4%
COc1cccc(/C=N/Nc2ncnc(Cl)c2N)c1O | 5.62µM* | 2.51µM* | 3.66µM* | -9.8% | 3.55µM* | 5.01µM*
COCCn1c(N)c(C(=O)NCc2cccs2)c2nc3ccccc3nc21 | u | u | -0.5% | 4.0% | x | x
COCc1cc(C)nc(SCC(=O)Nc2ccc3c(c2)OCCO3)c1C#N | u | x | x | -16.1% | x | x
COc1ccc(C(=O)CC2OC(=O)c3ccccc32)cc1OC (centres undefined) | 15.6% | -2.7% | 4.4% | -11.5% | x | x
Nc1nonc1-n1nnc(C(=O)N/N=C/c2ccccn2)c1-c1ccccc1 | 9.1% | u | 12.2%[46.1 µM] | -14.1% | u | -27.6%
Cn1c(SCc2ccc(Br)cc2)nc2ccccc2c1=O | u | -19.9% | -19.7% | u | -21.3% | -13.1%
COc1cccc(Nc2nnc(SCc3cc([N+](=O)[O-])cc4c3OCOC4)s2)c1 | 11.2µM* | -18.7% | -12.0% | 15.8µM* | x | u
O=c1c(Cl)cc(Cl)nn1-c1ccccc1 | u | 16.4µM* | u | 35.5µM* | -4.7% | -9.5%

Source: PubChem (National Center for Advancing Translational Sciences (NCATS))
